Results as given in PubChem BioAssay (EPA / NIEHS).
Activity calls are given as the source filed them. The calls were made as follows: active = hit-call score of the fitted dose curve at least 0.9, where 1 is the maximum; inactive = score below 0.9.

What was measured:
[1] = read-out: Vascular endothelial growth factor receptor 2 (Homo sapiens) (UniProt P35968); experiment: BSK_4H_VEGFRII: BioMAP Diversity Plus: 4H Assay for Vascular endothelial growth factor receptor 2 (VEGFR2) Biomarker Activity (AID 2283031); conditions: primary human endothelial cells (HUVEC); actives raise or lower the signal;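 as to AC50: cell-surface VEGFR2 protein level quantified by ELISA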
Procedure, shortened: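 HUVEC (human primary), 4H system; 24 h post-dose; VEGFRII by ELISA; bidirectional curve fit vs DMSO baseline; gain or loss of signal scored.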

[2] = read-out: Vascular cell adhesion molecule 1 (VCAM1), VCAM1 (gene 7412); experiment: BSK_4H_VCAM1: BioMAP Diversity Plus: 4H Assay for Vascular cell adhesion molecule 1 (VCAM1) Biomarker Activity (AID 2283033); conditions: primary human endothelial cells (HUVEC); actives raise or lower the signal
Procedure, shortened: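 Primary human umbilical vein endothelial cells, 4H stimulation system, treated for 24 h; cell-surface VCAM-1 quantified by ELISA. Bidirectional fitting against DMSO; cytotoxicity tracked by SRB total-protein staining in parallel cultures.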

[3] = read-out: Monokine induced gamma interferon (MIG), CXCL9 (gene 4283); experiment: BSK_BE3C_MIG: BioMAP Diversity Plus: BE3C Assay for Monokine induced gamma interferon (MIG) Biomarker Activity (AID 2283035); conditions: primary human bronchial epithelial cells; actives raise or lower the signal;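 as to outcome: MIG protein measured by ELISA in BE3C cultures after 24 h of dosing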
Procedure, shortened: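 ELISA read-out of MIG in human lung bronchial epithelial primary cultures, 24 h post-dosing. Bidirectional curve fit vs DMSO baseline.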

[4] = read-out: Transforming growth factor beta 1 (TGFb1), TGFB1 (gene 7040); experiment: BSK_BE3C_TGFb1: BioMAP Diversity Plus: BE3C Assay for Transforming growth factor beta 1 (TGFb1) Biomarker Activity (AID 2283036); conditions: primary human bronchial epithelial cells; actives raise or lower the signal
Procedure, shortened: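 Primary human bronchial epithelial cells dosed with chemical; TGF-b1 measured by ELISA 24 h after dosing. Bidirectional curve fitting against DMSO negative control; SRB total-protein staining in parallel cultures gauged cytotoxicity.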

[5] = read-out: Plasminogen activator inhibitor-1 (PAI1), SERPINE1 (gene 5054); experiment: BSK_BE3C_PAI1: BioMAP Diversity Plus: BE3C Assay for Plasminogen activator inhibitor-1 (PAI1) Biomarker Activity (AID 2283037); conditions: primary human bronchial epithelial cells; actives raise or lower the signal
Procedure, shortened: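 Primary human bronchial epithelial cells (BE3C system) exposed 24 h; PAI-1 quantified by ELISA. Parallel sulforhodamine B staining of total protein flags cytotoxicity. Bidirectional fit versus DMSO.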

[6] = read-out: urokinase plasminogen activator (uPA), PLAU (gene 5328); experiment: BSK_BE3C_uPA: BioMAP Diversity Plus: BE3C Assay for urokinase plasminogen activator (uPA) Biomarker Activity (AID 2283038); conditions: primary human bronchial epithelial cells; actives raise or lower the signal;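 as to outcome: uPA protein level quantified by ELISA in cell cultures; uPA read one day after compound addition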
Procedure, shortened: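 ELISA read-out of uPA in human lung primary bronchial epithelial cultures, 24 h post-dosing. Gain or loss of signal fitted bidirectionally relative to DMSO baseline; cytotoxicity checked in parallel cultures via SRB total protein stain.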

[7] = read-out: Urokinase-type plasminogen activator receptor (uPAR), PLAUR (gene 5329); experiment: BSK_BE3C_uPAR: BioMAP Diversity Plus: BE3C Assay for Urokinase-type plasminogen activator receptor (uPAR) Biomarker Activity (AID 2283039); conditions: primary human bronchial epithelial cells; actives raise or lower the signal;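 as to outcome: uPAR protein level measured by ELISA on the cells; cells exposed to compound for one day before measurement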
Procedure, shortened: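 Primary human bronchial epithelial cells dosed for 24 h; uPAR quantified by ELISA with bidirectional fitting against DMSO. Overt cytotoxicity assessed in parallel cultures by SRB total-protein staining (0.1% SRB, 560 nm).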

[8] = read-out: Interleukin-6 (IL6), IL6 (gene 3569); experiment: BSK_CASM3C_IL6: BioMAP Diversity Plus: CASM3C Assay for Interleukin-6 (IL6) Biomarker Activity for (AID 2283040); conditions: primary human coronary artery smooth muscle cells; actives raise or lower the signal
[9] = read-out: Tissue plasminogen activator (tPA), PLAT (gene 5327); experiment: BSK_BE3C_tPA: BioMAP Diversity Plus: BE3C Assay for Tissue plasminogen activator (tPA) Biomarker Activity (AID 2283041); conditions: primary human bronchial epithelial cells; actives raise or lower the signal;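 as to outcome: tPA level quantified by ELISA one day after compound addition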
Procedure, shortened: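 Primary human bronchial epithelial cells in the BE3C system, exposed to compound for 24 h. tPA was quantified by ELISA; DMSO served as baseline, with gain or loss of signal fitted. Cytotoxicity checked in parallel cultures by SRB total-protein staining.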

[10] = read-out: Interleukin-8 (IL8), CXCL8 (gene 3576); experiment: BSK_CASM3C_IL8: BioMAP Diversity Plus: CASM3C Assay for Interleukin-8 (IL8) Biomarker Activity (AID 2283042); conditions: primary human coronary artery smooth muscle cells; actives raise or lower the signal;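 also: IL-8 protein level quantified by ELISA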
[11] = read-out: Human Leukocyte Antigen - DR isotype (HLADR), HLA-DRA (gene 3122); experiment: BSK_CASM3C_HLADR: BioMAP Diversity Plus: CASM3C Assay for Human Leukocyte Antigen - DR isotype (HLADR) Biomarker Activity (AID 2283043); conditions: primary human coronary artery smooth muscle cells; actives raise or lower the signal;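 also: cell-surface HLA-DR protein level quantified by ELISA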
[12] = read-out: Macrophage colony-stimulating factor (MCSF), CSF1 (gene 1435); experiment: BSK_CASM3C_MCSF: BioMAP Diversity Plus: CASM3C Assay for Macrophage colony-stimulating factor (MCSF) Biomarker Activity (AID 2283044); conditions: primary human coronary artery smooth muscle cells; actives raise or lower the signal;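 also: M-CSF protein amount quantified by ELISA after 24 h exposure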
[13] = read-out: Low-density lipoprotein receptor (LDLR), LDLR (gene 3949); experiment: BSK_CASM3C_LDLR: BioMAP Diversity Plus: CASM3C Assay for Low-density lipoprotein receptor (LDLR) Biomarker Activity (AID 2283045); conditions: primary human coronary artery smooth muscle cells; actives raise or lower the signal;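 also: LDLR protein level on the cell surface quantified by ELISA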
[14] = read-out: Monocyte Chemoattractant Protein-1 (MCP1), CCL2 (gene 6347); experiment: BSK_CASM3C_MCP1: BioMAP Diversity Plus: CASM3C Assay for Monocyte Chemoattractant Protein-1 (MCP1) Biomarker Activity (AID 2283046); conditions: primary human coronary artery smooth muscle cells; actives raise or lower the signal;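 also: MCP-1 level quantified by ELISA 24 h after dosing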
[15] = BSK_CASM3C_Proliferation: Cell Proliferation Assessment in the BioMAP Diversity Plus: CASM3C Assay (AID 2283047); conditions: primary human coronary artery smooth muscle cells;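 also: sulforhodamine B total protein stain as relative cell number at 560 nm; sub-confluent cells exposed 48 h before staining; fitted both ways against DMSO so gain or loss of cell number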
[16] = read-out: Monokine induced gamma interferon (MIG), CXCL9 (gene 4283); experiment: BSK_CASM3C_MIG: BioMAP Diversity Plus: CASM3C Assay for Monokine induced gamma interferon (MIG) Biomarker Activity (AID 2283048); conditions: primary human coronary artery smooth muscle cells; actives raise or lower the signal;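 also: MIG protein level measured by ELISA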
[17] = read-out: serum amyloid A (SAA), SAA1 (gene 6288); experiment: BSK_CASM3C_SAA: BioMAP Diversity Plus: CASM3C Assay for serum amyloid A (SAA) Biomarker Activity (AID 2283049); conditions: primary human coronary artery smooth muscle cells; actives raise or lower the signal;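 also: SAA protein level quantified by ELISA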
[18] = BSK_CASM3C_SRB: Viability Assessment in the BioMAP Diversity Plus: CASM3C Assay (AID 2283050); conditions: primary human coronary artery smooth muscle cells
[19] = read-out: Interferon-gamma inducible Protein 10 (IP10), CXCL10 (gene 3627); experiment: BSK_BE3C_IP10: BioMAP Diversity Plus: BE3C Assay for Interferon-gamma inducible Protein 10 (IP10) Biomarker Activity (AID 2283034); conditions: primary human bronchial epithelial cells; actives raise or lower the signal
Procedure, shortened: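 Primary human bronchial epithelial cells, with IP-10 measured by ELISA 24 hours after chemical dosing. Bidirectional fit against DMSO; cytotoxicity checked by SRB total protein staining in parallel cultures.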

## CNC(=O)N(C)c1nnc(C(C)(C)C)s1
[1]
  outcome: inactive
[2]
  outcome: inactive
[3]
  outcome: inactive
[4]
  outcome: inactive
[5]
  outcome: inactive
[6]
  outcome: inactive
[7]
  outcome: inactive
[8]
  outcome: inactive
[9]
  outcome: inactive
[10]
  outcome: inactive
[11]
  outcome: inactive
[12]
  outcome: inactive
[13]
  outcome: inactive
[14]
  outcome: inactive
[15]
  outcome: inactive
[16]
  outcome: inactive
[17]
  outcome: inactive
[18]
  outcome: inactive

## Nc1c(Cl)c(Cl)nc(C(=O)O)c1Cl
[1]
  outcome: inactive
[2]
  outcome: inactive
[3]
  outcome: inactive
[4]
  outcome: inactive
[5]
  outcome: inactive
[6]
  outcome: inactive
[7]
  outcome: inactive
[8]
  outcome: inactive
[9]
  outcome: inactive
[10]
  outcome: inactive
[11]
  outcome: inactive
[12]
  outcome: inactive
[13]
  outcome: inactive
[14]
  outcome: inactive
[15]
  outcome: inactive
[16]
  outcome: inactive
[17]
  outcome: inactive
[18]
  outcome: inactive

## CCNC(=O)NC(=O)C(C#N)=NOC
[2]
  outcome: inactive
[3]
  outcome: inactive
[4]
  outcome: inactive
[5]
  outcome: inactive
[6]
  outcome: inactive
[7]
  outcome: inactive
[8]
  AC50: 6.13 µM (active)
[9]
  outcome: inactive
[10]
  outcome: inactive
[11]
  outcome: inactive
[12]
  outcome: inactive
[13]
  outcome: inactive
[14]
  AC50: 1.98 µM (active)
[15]
  outcome: inactive
[16]
  outcome: inactive
[17]
  outcome: inactive
[18]
  outcome: inactive

## COP(=S)(OC)Oc1ccc([N+](=O)[O-])c(C)c1
[1]
  outcome: inactive
[2]
  outcome: inactive
[19]
  outcome: inactive
[3]
  outcome: inactive
[4]
  outcome: inactive
[5]
  outcome: inactive
[6]
  outcome: inactive
[7]
  outcome: inactive
[8]
  outcome: inactive
[9]
  outcome: inactive
[10]
  outcome: inactive
[11]
  outcome: inactive
[12]
  outcome: inactive
[13]
  outcome: inactive
[14]
  outcome: inactive
[15]
  outcome: inactive
[16]
  outcome: inactive
[17]
  outcome: inactive
[18]
  outcome: inactive

## Cc1nc(N(C)C)nc(OC(=O)N(C)C)c1C
[1]
  outcome: inactive
[2]
  outcome: inactive
[3]
  outcome: inactive
[4]
  outcome: inactive
[5]
  outcome: inactive
[6]
  outcome: inactive
[7]
  outcome: inactive
[8]
  outcome: inactive
[9]
  outcome: inactive
[10]
  outcome: inactive
[11]
  outcome: inactive
[12]
  outcome: inactive
[13]
  outcome: inactive
[14]
  outcome: inactive
[15]
  outcome: inactive
[16]
  outcome: inactive
[17]
  outcome: inactive
[18]
  outcome: inactive

## CCOc1cc(C(C)(C)C)ccc1C1COC(c2c(F)cccc2F)=N1 (stereo not given)
[1]
  AC50: 22.8 µM (active)
[2]
  AC50: 37.4 µM (active)
[19]
  AC50: 16.3 µM (active)
[3]
  outcome: inactive
[4]
  outcome: inactive
[5]
  AC50: 19 µM (active)
[6]
  AC50: 20 µM (active)
[7]
  AC50: 6.6 µM (active)
[8]
  outcome: inactive
[9]
  AC50: 22.1 µM (active)
[10]
  outcome: inactive
[11]
  outcome: inactive
[12]
  outcome: inactive
[13]
  outcome: inactive
[14]
  AC50: 32.5 µM (active)
[15]
  AC50: 33 µM (active)
[16]
  outcome: inactive
[17]
  outcome: inactive
[18]
  AC50: 25 µM (active)

## COc1ccc(-c2ccccc2)cc1NNC(=O)OC(C)C
[1]
  outcome: inactive
[2]
  outcome: inactive
[3]
  outcome: inactive
[4]
  outcome: inactive
[5]
  outcome: inactive
[6]
  outcome: inactive
[7]
  outcome: inactive
[8]
  outcome: inactive
[9]
  outcome: inactive
[10]
  outcome: inactive
[11]
  outcome: inactive
[12]
  outcome: inactive
[13]
  outcome: inactive
[14]
  outcome: inactive
[15]
  outcome: inactive
[16]
  outcome: inactive
[17]
  outcome: inactive
[18]
  outcome: inactive

## CS(=O)(=O)c1ccc(C(=O)C2C(=O)CCCC2=O)c([N+](=O)[O-])c1
[1]
  outcome: inactive
[2]
  outcome: inactive
[19]
  outcome: inactive
[3]
  outcome: inactive
[4]
  outcome: inactive
[5]
  outcome: inactive
[6]
  outcome: inactive
[7]
  outcome: inactive
[8]
  outcome: inactive
[9]
  outcome: inactive
[10]
  outcome: inactive
[11]
  outcome: inactive
[12]
  outcome: inactive
[13]
  outcome: inactive
[14]
  outcome: inactive
[15]
  outcome: inactive
[16]
  outcome: inactive
[17]
  outcome: inactive
[18]
  outcome: inactive

## Cc1ccc(N=CN(C)C=Nc2ccc(C)cc2C)c(C)c1
[1]
  AC50: 26 µM (active)
[2]
  AC50: 29.5 µM (active)
[19]
  AC50: 30.5 µM (active)
[3]
  AC50: 33.3 µM (active)
[4]
  AC50: 34.1 µM (active)
[5]
  AC50: 30.7 µM (active)
[6]
  AC50: 35.4 µM (active)
[7]
  outcome: inactive
[8]
  AC50: 30.9 µM (active)
[9]
  outcome: inactive
[10]
  outcome: inactive
[11]
  outcome: inactive
[12]
  AC50: 29.6 µM (active)
[13]
  outcome: inactive
[14]
  outcome: inactive
[15]
  AC50: 30.4 µM (active)
[16]
  outcome: inactive
[17]
  AC50: 28.7 µM (active)
[18]
  AC50: 28.5 µM (active)
